According to PubChem BioAssay (Tox21):
“And” between values parts separate entries of the source, which are not always exact repeats. Identical values can stand only once. Inconclusive results are not listed. Where a call stands in place of a potency, no number is given. The source holds several records for some structures; these can differ, active in one and inactive in another. The source made the active and inactive calls. Unless noted, the call rests on the fitted dose curve.
Potency means the concentration at half of the fitted maximal effect.

Experiment: qHTS assay for small molecule agonists of the p53 signaling pathway - cell viability (AID 651633); further: nearly all actives have a fitted effect of over 30% in size;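 on activity change, negative = cytotoxicity: p53RE-bla HCT reporter cells with a stable beta-lactamase p53 reporter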
Settings: p53RE-bla HCT-116 viability, ATP luminescence, 16 h; series mostly up to 83.3 µM; activity change, negative = cytotoxicity: at the top concentration
In short: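 p53RE-bla cells, seeded at 4,000 per well and rested 5 h at 37 C/5% CO2, received compounds in DMSO for 16 h at 37 C. CellTiter-Glo was then added, and luminescence was read after 30 min at room temperature to gauge cytotoxicity.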
In the case of `Cc1cccc(N(C)C(=S)Oc2ccc3ccccc3c2)c1`, the Potency is reported as “inactive and 17.2 µM (active)”. In the case of `COc1ccc(OC)c(C(O)CNC(=O)CN)c1` (stereo unspecified), the Potency is reported as “inactive”. With `O=C(c1ccccc1)c1ccc(O)cc1O` the Potency was “inactive”. For `OC(CCl)CCl`, the Potency was “inactive”. With `CC1=CCC(C(C)(C)O)CC1` (stereo unspecified) the Potency was “inactive”. With `CN(C)CCC=C1c2ccccc2CCc2ccccc21` the Potency was “inactive”. With `Nc1ccccc1N` the Potency was “inactive”. In the case of `O=C(OCc1ccccc1)c1ccccc1O`, the Potency is reported as “inactive”. For `c1cc(-c2ccncc2)ccn1`, the Potency was “inactive”. In the case of `CC(=O)c1ccccn1`, the Potency is reported as “inactive”. In the case of `CCCCNS(=O)(=O)c1ccccc1`, the Potency is reported as “inactive”. With `C=CC(C)(CCC=C(C)C)OC(C)=O` (stereo unspecified) the Potency was “inactive”. With `Cn1cnc([N+](=O)[O-])c1Sc1ncnc2nc[nH]c12` the Potency was 680 nM (active). In the case of `OCCO`, the Potency is reported as “inactive”. For `NNc1ccc(C(=O)O)cc1`, the Potency was “inactive”. With `Cc1cccc(C(=O)O)c1` the Potency was “inactive”. With `C=C(C)C1CC=C(C)CC1` (stereo unspecified) the Potency was “inactive”. In the case of `CC(C)CC(C)(O)C#CC(C)(O)CC(C)C` (stereo unspecified), the Potency is reported as “inactive”. With `C#C[C@]1(O)CC[C@H]2[C@@H]3CCC4=Cc5oncc5C[C@]4(C)[C@H]3CC[C@@]21C` the “activity change, negative = cytotoxicity” value was -8.98% (inactive). In the case of `CCOC(=O)C(C#N)=C(c1ccccc1)c1ccccc1`, the Potency is reported as “inactive”. For `Nc1ccc(S(=O)(=O)Nc2cnc3ccccc3n2)cc1`, the Potency was “inactive”. For `CCCCOCCOCCOCCO`, the Potency was “inactive”. With `c1ccncc1` the Potency was “inactive”. In the case of `COC(=O)CCC(=O)OC`, the Potency is reported as “inactive”. In the case of `Cc1[nH]c(=O)c(C#N)cc1-c1ccncc1`, the Potency is reported as “inactive”. For `O=Cc1ccccc1O`, the Potency was “inactive”. For `C=C(C)C(=O)OCCOC(=O)C(=C)C`, the Potency was “inactive”. In the case of `CN1C(C(=O)Nc2ccccn2)=C(O)c2ccccc2S1(=O)=O`, the Potency is reported as “inactive”. With `C[C@]12CC[C@H]3[C@@H](CCC4=CC(=O)CC[C@@]43C)[C@@H]1CC[C@@H]2C(=O)CO` the Potency was “inactive”. In the case of `O=C(c1ccc(OCCN2CCCCC2)cc1)c1c(-c2ccc(O)cc2)sc2cc(O)ccc12`, the Potency is reported as 29.8 µM (active) and 61.2 µM (active) and 61.1 µM (active). With `COc1cccc2c1C(=O)c1c(O)c3c(c(O)c1C2=O)C[C@@](O)(C(=O)CO)C[C@@H]3O[C@H]1C[C@H](N)[C@H](O)[C@H](C)O1` the Potency was “inactive”. For `Cc1cccc([N+](=O)[O-])c1C`, the Potency was “inactive”. For `Cc1c(C(N)=O)cc([N+](=O)[O-])cc1[N+](=O)[O-]`, the Potency was “inactive”. In the case of `CC(C)(C)NC(=O)[C@H]1CC[C@H]2[C@@H]3CC[C@H]4NC(=O)C=C[C@]4(C)[C@H]3CC[C@]12C`, the Potency is reported as “inactive”. In the case of `C#C[C@]1(O)CC[C@H]2[C@@H]3CCc4cc(OC)ccc4[C@H]3CC[C@@]21C`, the Potency is reported as “inactive”. For `COC(C)COC(C)COC(C)CO` (stereo unspecified), the Potency was “inactive”. With `O=C(/C=C/c1ccccc1)OCc1ccccc1` the Potency was “inactive”. For `CC(=O)C1(C)CC2=C(CCCC2(C)C)CC1C` (stereo unspecified), the Potency was “inactive”.

Experiment: qHTS assay for small molecules that induce genotoxicity in human embryonic kidney cells expressing luciferase-tagged ATAD5 - cell viability (AID 651634); further: nearly all actives have a fitted effect of over 25% in size
Settings: HEK293T ATAD5-luc cells viability, CellTiter-Fluor, 15.5 h; series mostly up to 83.3 µM; activity, negative = cytotoxicity: at the top concentration
In short: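 After 15.5 hr incubation with compound at 37C, 5% CO2, HEK293T ATAD5-luciferase cells received CellTiter-Fluor reagent; fluorescence intensity was quantified following 30 min at 37C.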
In the case of `CC1=CCC(C(C)(C)O)CC1` (stereo unspecified), the Potency is reported as “inactive”. With `CN(C)CCC=C1c2ccccc2CCc2ccccc21` the Potency was “inactive”. With `NNc1ccc(C(=O)O)cc1` the Potency was “inactive”. For `CC(C)CC(C)(O)C#CC(C)(O)CC(C)C` (stereo unspecified), the Potency was “inactive”. For `C#C[C@]1(O)CC[C@H]2[C@@H]3CCC4=Cc5oncc5C[C@]4(C)[C@H]3CC[C@@]21C`, the Potency was “inactive”. With `CCOC(=O)C(C#N)=C(c1ccccc1)c1ccccc1` the Potency was “inactive”. In the case of `CCCCOCCOCCOCCO`, the Potency is reported as “inactive”. For `Cc1[nH]c(=O)c(C#N)cc1-c1ccncc1`, the Potency was “inactive”. With `O=C(c1ccc(OCCN2CCCCC2)cc1)c1c(-c2ccc(O)cc2)sc2cc(O)ccc12` the Potency was 26.6 µM (active) and 54.5 µM (active).

Experiment: qHTS assay for small molecule disruptors of the mitochondrial membrane potential - cell viability (AID 720634); further: nearly all actives have a fitted effect of over 20% in size;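 on activity change, negative = cytotoxicity: human HepG2 liver cancer cells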
Settings: HepG2 viability, ATP luminescence (CellTiter-Glo), 1 h; series mostly up to 83.2 µM; activity change, negative = cytotoxicity: at the top concentration
In short: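 ATP-based luminescent viability readout (CellTiter-Glo, 30 min, room temperature) in HepG2 cells multiplexed with the m-MPI membrane potential dye; compound exposure lasted 1 hr at 37 C.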
With `Cc1cccc(N(C)C(=S)Oc2ccc3ccccc3c2)c1` the Potency was 17.2 µM (active). In the case of `COc1ccc(OC)c(C(O)CNC(=O)CN)c1` (stereo unspecified), the Potency is reported as “inactive”. In the case of `Nc1ccccc1N`, the “activity change, negative = cytotoxicity” value is reported as -8.28% [at 95.3 µM] (inactive). For `O=C(OCc1ccccc1)c1ccccc1O`, the Potency was “inactive”. With `c1cc(-c2ccncc2)ccn1` the Potency was “inactive”. In the case of `CC(=O)c1ccccn1`, the Potency is reported as “inactive”. In the case of `CCCCNS(=O)(=O)c1ccccc1`, the “activity change, negative = cytotoxicity” value is reported as -11.4% (inactive). For `Cn1cnc([N+](=O)[O-])c1Sc1ncnc2nc[nH]c12`, the Potency was “inactive”. In the case of `OCCO`, the Potency is reported as “inactive”. In the case of `NNc1ccc(C(=O)O)cc1`, the Potency is reported as “inactive”. With `CC(C)CC(C)(O)C#CC(C)(O)CC(C)C` (stereo unspecified) the “activity change, negative = cytotoxicity” value was -12.2% (inactive). For `COC(=O)CCC(=O)OC`, the Potency was “inactive”. With `CN1C(C(=O)Nc2ccccn2)=C(O)c2ccccc2S1(=O)=O` the Potency was “inactive”. In the case of `CNCCCC12CCC(c3ccccc31)c1ccccc12`, the Potency is reported as “inactive”. For `C[C@]12CC[C@H]3[C@@H](CCC4=CC(=O)CC[C@@]43C)[C@@H]1CC[C@@H]2C(=O)CO`, the “activity change, negative = cytotoxicity” value was -0.985% [at 39.1 µM] (inactive). For `O=C(c1ccc(OCCN2CCCCC2)cc1)c1c(-c2ccc(O)cc2)sc2cc(O)ccc12`, the Potency was “inactive”. For `Cc1c(C(N)=O)cc([N+](=O)[O-])cc1[N+](=O)[O-]`, the Potency was “inactive”. In the case of `CC(C)(C)NC(=O)[C@H]1CC[C@H]2[C@@H]3CC[C@H]4NC(=O)C=C[C@]4(C)[C@H]3CC[C@]12C`, the Potency is reported as “inactive”. In the case of `COC(C)COC(C)COC(C)CO` (stereo unspecified), the Potency is reported as “inactive”.

Experiment: qHTS assay for small molecule disruptors of the mitochondrial membrane potential (AID 720635; active means well fitted inhibition curve with a large enough effect in the signal ratio in the repeat runs; the % refers to the signal ratio)
Settings: HepG2 mitochondrial membrane potential, Mito-MPS dye ratio; series mostly up to 83.2 µM; ratio activity, negative = MMP loss: at the top concentration
In short: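 HepG2 cells (2,000/well) attached overnight at 37C, then took compound for 1 hr at 37C, 5% CO2. Mito-MPS dye was added for 30 min; fluorescence was read at 490/535 nm (monomers) and 540/590 nm (aggregates).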
In the case of `Cc1cccc(N(C)C(=S)Oc2ccc3ccccc3c2)c1`, the Potency is reported as “inactive and 21.7 µM (active)”. In the case of `COc1ccc(OC)c(C(O)CNC(=O)CN)c1` (stereo unspecified), the “ratio activity, negative = MMP loss” value is reported as 12.1% (inactive). For `O=C(c1ccccc1)c1ccc(O)cc1O`, the Potency was 27.8 µM (active) and 61.1 µM (active). In the case of `Nc1ccccc1N`, the Potency is reported as 314 nM (active) and 686 nM (active). In the case of `O=C(OCc1ccccc1)c1ccccc1O`, the Potency is reported as 61.1 µM (active). With `CC(=O)c1ccccn1` the Potency was “inactive”. With `CCCCNS(=O)(=O)c1ccccc1` the Potency was 48.6 µM (active). In the case of `C=CC(C)(CCC=C(C)C)OC(C)=O` (stereo unspecified), the “ratio activity, negative = MMP loss” value is reported as 2.89% (inactive). For `Cn1cnc([N+](=O)[O-])c1Sc1ncnc2nc[nH]c12`, the Potency was 23.7 µM (active). In the case of `OCCO`, the Potency is reported as “inactive”. For `Cc1cccc(C(=O)O)c1`, the Potency was “inactive”. With `CC(C)CC(C)(O)C#CC(C)(O)CC(C)C` (stereo unspecified) the Potency was 47.6 µM (active) and 48.6 µM (active). For `Nc1ccc(S(=O)(=O)Nc2cnc3ccccc3n2)cc1`, the “ratio activity, negative = MMP loss” value was -21.3% (inactive). With `COC(=O)CCC(=O)OC` the “ratio activity, negative = MMP loss” value was 14.7% (inactive). For `O=Cc1ccccc1O`, the Potency was “inactive”. For `C=C(C)C(=O)OCCOC(=O)C(=C)C`, the “ratio activity, negative = MMP loss” value was 3.11% (inactive). In the case of `CN1C(C(=O)Nc2ccccn2)=C(O)c2ccccc2S1(=O)=O`, the Potency is reported as 5.69 µM (active) and 4.9 µM (active). For `C[C@]12CC[C@H]3[C@@H](CCC4=CC(=O)CC[C@@]43C)[C@@H]1CC[C@@H]2C(=O)CO`, the “ratio activity, negative = MMP loss” value was -7.22% [at 39.1 µM] (inactive). In the case of `O=C(c1ccc(OCCN2CCCCC2)cc1)c1c(-c2ccc(O)cc2)sc2cc(O)ccc12`, the Potency is reported as 4.22 µM (active) and 1.72 µM (active) and 4.33 µM (active). In the case of `COc1cccc2c1C(=O)c1c(O)c3c(c(O)c1C2=O)C[C@@](O)(C(=O)CO)C[C@@H]3O[C@H]1C[C@H](N)[C@H](O)[C@H](C)O1`, the Potency is reported as “inactive and 2.73 µM (active)”. For `Cc1cccc([N+](=O)[O-])c1C`, the Potency was “inactive”. In the case of `Cc1c(C(N)=O)cc([N+](=O)[O-])cc1[N+](=O)[O-]`, the “ratio activity, negative = MMP loss” value is reported as -10.9% (inactive). For `CC(C)(C)NC(=O)[C@H]1CC[C@H]2[C@@H]3CC[C@H]4NC(=O)C=C[C@]4(C)[C@H]3CC[C@]12C`, the Potency was “inactive”. For `C#C[C@]1(O)CC[C@H]2[C@@H]3CCc4cc(OC)ccc4[C@H]3CC[C@@]21C`, the Potency was 19.3 µM (active). In the case of `COC(C)COC(C)COC(C)CO` (stereo unspecified), the Potency is reported as “inactive”.
